Growth data for 40 compounds are collected here from PubChem BioAssay (NCI).

The structures appear in SMILES notation. About 83,000 compounds went through this panel and 20% of them were active in at least one assay; those are over-represented in the sample as a whole.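 Interpretation: 100, growth as untreated; towards 0, rising growth inhibition; 0, no net growth; 0 to -100, cell death. Compounds scoring below 10 were considered active.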 Activity calls are given as the source filed them.

The subject of this assay is MDA-MB-468 breast. Briefly: NCI-60 one-dose screen, 48 h (100 = growth as untreated, 0 = no growth, -100 = all killed). To be noted: 10 µM unless noted.
Take `C=C1C(=O)O[C@H]2[C@H]1CC/C(Cn1cc(-c3cc(C)c(C)cc3C)nn1)=C\CC[C@@]1(C)O[C@@H]21`: the growth was -75.6% (active).

Take `C#Cc1ccc(-n2c(/C=C/c3ccc4ccccc4c3)nc3ncccc3c2=O)cc1`: the growth was -16.1% (active).

As for `O=C1CSC(c2ccccc2Cl)N1c1nnc(-c2ccncc2)o1` (stereo not given), the growth was 98.4% (inactive).

For the compound `Cc1cc2c(c(C)n1)CN(C(=O)Nc1nc(-c3cncs3)ccc1N)C2`, the growth is 110% (inactive).

As to `c1cnc2c(-c3nc4ccc5[nH]ncc5c4c4c3CCCC4)c[nH]c2c1`, the growth was 10.9% (inactive).

Take `Cn1cc(-c2nonc2-c2cn(C)c3ccc(Br)cc23)c2ccccc21`: the growth is 42.8% (inactive).

Regarding `COc1ccc(-c2nc(SCCC(C)C)nc(N/N=C\c3ccc(O)cc3)c2C#N)cc1`, the growth is 88.8% (inactive).

Regarding `O=[N+]([O-])c1ccc2c(c1)Cc1cc(F)ccc1-2`, the growth is 53.9% (inactive).

Regarding `O=C(/C=C/C12c3ccccc3C(c3ccccc31)C1C(=O)NC(=O)C12)c1ccccc1` (stereo not given), the growth is 9.65% (active).

In the case of `COC(c1ccccc1)C(Br)C(=O)c1ccccc1` (stereo not given), the growth was 94.8% (inactive).

For `CCOC(=O)C(=O)/C(=C\c1ccc(Cl)cc1)C(=O)N1C(=S)NC(=O)C1CC(C)C` (stereo not given), the growth is 90% (inactive).

Take `N#Cc1cccc(-c2c(-c3ccc4ccccc4c3)oc3ccccc3c2=O)c1`: the growth is 3.16% (active).

`c1ccc2[nH]c(-c3ccc(Nc4nc(N5CCCCC5)nc(N5CCOCC5)n4)cc3)nc2c1`: the growth is -3.66% (active).

Turning to `COc1ncc(-c2ccc3ncnc(Nc4cccc(Cl)c4)c3c2)cc1NS(=O)(=O)CCN1CCOCC1`, the growth is -52.8% (active).

In the case of `CC(=O)/C(=C/c1ccc(-c2ccccc2)cc1)C(=O)c1ccccc1`, the growth was 92.2% (inactive).

For the compound `Cc1ccc(S(=O)(=O)c2nc(-c3ccccc3)oc2SCC(N)=O)cc1`, the growth is 91.7% (inactive).

As for `Cc1cc(=O)n(C(=S)Nc2ccc(Cl)cc2)c2cc(O)ccc12`, the growth was 98.7% (inactive).

Turning to `O=C(Cc1ccccc1)c1ccc(Cl)cc1`, the growth is 124% (inactive).

`O=C(/C=C/c1ccco1)Nc1ncc(Cc2cccc(C(F)(F)F)c2)s1`: the growth is 10.1% (inactive).

Take `O=C(Nc1ccncc1)C(=O)c1cn(S(=O)(=O)c2cccc(Cl)c2)c2ccccc12`: the growth was 31.2% (inactive).

Take `O=C(Oc1ccc[nH]c1=O)c1cc([N+](=O)[O-])cc([N+](=O)[O-])c1`: the growth is 119% (inactive).

As for `C[PH+](c1nc2ccccc2nc1[PH+](C)C(C)(C)C)C(C)(C)C.C[PH+](c1nc2ccccc2nc1[PH+](C)C(C)(C)C)C(C)(C)C.[Au+].[Cl-]` (stereo not given), the growth is -80.7% (active).

As to `Cc1cc(C)c(O)c(CNCCCNCc2cc(C)cc(C)c2O)c1`, the growth is 7.95% (active).

For `COc1ccc(-c2nc3c(c(=O)n2C(C)=O)C(c2ccc(Cl)cc2)c2sc4c(Cl)cccc4c2O3)cc1` (stereo not given), the growth was 5.77% (active).

As for `O=S(Nc1ccccc1)c1ccc(Cl)cc1` (stereo not given), the growth is 91.5% (inactive).

For the compound `CSc1nc(N)c(NS(=O)(=O)c2ccc(C(C)=O)cc2)c(=O)[nH]1`, the growth is 97% (inactive).

Consider `Nc1ccc(C2=NN(C(=O)c3cc(-c4ccc(Cl)cc4)nc4ccccc34)C(c3ccc(Cl)cc3)C2)cc1` (stereo not given), for which the growth is 7.85% (active).

Consider `Oc1ccc(Cl)cc1Cc1cc(Cl)cc(Cl)c1O`, for which the growth is 18.4% (inactive).

Turning to `COc1ccc2c(c1)c(-c1noc(C(=O)c3cn(C)c4ccc(Br)cc34)n1)cn2C`, the growth was 120% (inactive).

Turning to `O=C(O)c1cc([N+](=O)[O-])ccc1Cl`, the growth is 109% (inactive).

As to `COc1cc(OCc2cccc(-c3ccc(C(O)c4nccs4)cc3)c2C)cc(OC)c1C=O` (stereo not given), the growth was -36.5% (active).

Turning to `CCOc1nc(-c2ccccc2)cc2c(O)c(C(=O)O)[nH]c(=O)c12`, the growth is 96.2% (inactive).

Consider `Cc1nn(-c2cccc(Cl)c2)c(C)c1N=Nc1ccc(Br)cc1`, for which the growth was 97.6% (inactive).

`N=C(N)c1ccc(-c2ccc(-c3cccs3)s2)cc1F`: the growth is -77.4% (active).

For the compound `COc1ccc(NC2=C(I)C(=O)c3ncccc3C2=O)cc1`, the growth is -58% (active).

For the compound `Cc1cc(C)c(NC(=O)c2sc3nc4c(cc3c2N)CCCC4)c(C)c1`, the growth is 47.9% (inactive).

In the case of `CCCCCCCCCC[N+](C)(C)N`, the growth was 55.1% (inactive).

For `Cc1c(O)c(=O)n(-c2ccccc2)n1C`, the growth was 105% (inactive).

For the compound `COc1ccc(Nc2ncccc2NC(=O)c2cn(Cc3cccc(Oc4ccccc4)c3)nn2)cc1`, the growth was 89.8% (inactive).

In the case of `O=c1c(CNc2ccc(S(=O)(=O)Nc3nccs3)cc2)coc2ccccc12`, the growth is 92.9% (inactive).
